About 7,900 targets were measured; listed, in parts, are those with a hit and a random draw of the rest. About 0.6% of all pairs of compound and target were hits.
Each target was assayed with O=C(CCCCCCNC(=O)c1cnc(N(c2ccccc2)c2ccccc2Cl)nc1)NO [citarinostat] (assay: log2 fold change, soluble protein after heating vs DMSO (PISA); higher = thermal stabilisation; K562 cells, 10 uM, 30 min; active = over 0.2 and 3.5 SD of the protein, either way, in both replicates (recomputed)).
Method in brief: (§1)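 K562 cells (2×10^6 cells/mL) were treated with 10 μM compound for 30 min, and aliquots were heated for 3 min over 48°C-58°C. Pooled aliquots were extracted in PBS with 0.5% NP-40 at 4°C, and the supernatant after 21,000xg for 90 min was measured by TMTpro 16plex LC-MS/MS with channel sums equalised. Reported thermal stability, relative to control samples and from duplicates, is a log2 fold change.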

Sequence of UniProt Q8N5I2 (Q8N5I2 whole entry, looked up): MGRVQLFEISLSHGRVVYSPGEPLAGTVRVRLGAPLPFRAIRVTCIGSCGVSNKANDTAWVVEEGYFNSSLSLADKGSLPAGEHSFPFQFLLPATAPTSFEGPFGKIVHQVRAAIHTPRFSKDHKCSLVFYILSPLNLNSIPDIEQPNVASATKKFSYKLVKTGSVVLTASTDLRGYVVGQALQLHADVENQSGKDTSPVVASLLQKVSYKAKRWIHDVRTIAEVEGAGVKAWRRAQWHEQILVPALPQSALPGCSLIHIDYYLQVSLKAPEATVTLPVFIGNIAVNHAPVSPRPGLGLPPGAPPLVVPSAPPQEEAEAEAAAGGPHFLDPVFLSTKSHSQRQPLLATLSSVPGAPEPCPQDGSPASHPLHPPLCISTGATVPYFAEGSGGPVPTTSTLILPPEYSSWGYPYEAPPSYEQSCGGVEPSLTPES
Sequence of UniProt Q9BTE6 (Q9BTE6 whole entry, looked up): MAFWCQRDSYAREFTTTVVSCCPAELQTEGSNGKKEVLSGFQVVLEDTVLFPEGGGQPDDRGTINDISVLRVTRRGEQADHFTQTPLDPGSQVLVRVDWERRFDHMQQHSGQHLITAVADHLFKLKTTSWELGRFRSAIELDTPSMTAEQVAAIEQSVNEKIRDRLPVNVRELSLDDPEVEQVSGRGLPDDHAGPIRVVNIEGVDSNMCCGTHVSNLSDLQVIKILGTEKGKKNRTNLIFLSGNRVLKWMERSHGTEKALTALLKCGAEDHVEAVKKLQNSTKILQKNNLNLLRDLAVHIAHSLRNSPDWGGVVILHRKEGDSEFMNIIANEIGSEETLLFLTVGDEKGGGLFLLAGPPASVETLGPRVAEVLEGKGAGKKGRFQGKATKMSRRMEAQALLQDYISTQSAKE
Sequence of UniProt Q96F25 (Q96F25 whole entry, looked up): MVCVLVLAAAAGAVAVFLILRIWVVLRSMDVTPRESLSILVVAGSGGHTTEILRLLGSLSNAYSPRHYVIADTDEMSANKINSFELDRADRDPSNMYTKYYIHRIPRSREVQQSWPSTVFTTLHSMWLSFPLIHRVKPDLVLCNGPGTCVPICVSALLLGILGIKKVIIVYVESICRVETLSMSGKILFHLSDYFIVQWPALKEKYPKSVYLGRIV
Sequence of UniProt Q8NFV4 (Q8NFV4 whole entry, looked up): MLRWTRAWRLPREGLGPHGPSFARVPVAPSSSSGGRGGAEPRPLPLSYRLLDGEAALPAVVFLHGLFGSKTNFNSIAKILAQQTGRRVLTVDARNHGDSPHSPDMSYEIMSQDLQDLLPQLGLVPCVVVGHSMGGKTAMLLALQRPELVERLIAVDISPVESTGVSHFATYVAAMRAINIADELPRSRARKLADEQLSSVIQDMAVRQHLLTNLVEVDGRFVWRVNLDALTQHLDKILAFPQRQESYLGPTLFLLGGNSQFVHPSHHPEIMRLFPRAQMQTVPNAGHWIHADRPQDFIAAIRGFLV
Sequence of UniProt P15056 (P15056 whole entry, looked up): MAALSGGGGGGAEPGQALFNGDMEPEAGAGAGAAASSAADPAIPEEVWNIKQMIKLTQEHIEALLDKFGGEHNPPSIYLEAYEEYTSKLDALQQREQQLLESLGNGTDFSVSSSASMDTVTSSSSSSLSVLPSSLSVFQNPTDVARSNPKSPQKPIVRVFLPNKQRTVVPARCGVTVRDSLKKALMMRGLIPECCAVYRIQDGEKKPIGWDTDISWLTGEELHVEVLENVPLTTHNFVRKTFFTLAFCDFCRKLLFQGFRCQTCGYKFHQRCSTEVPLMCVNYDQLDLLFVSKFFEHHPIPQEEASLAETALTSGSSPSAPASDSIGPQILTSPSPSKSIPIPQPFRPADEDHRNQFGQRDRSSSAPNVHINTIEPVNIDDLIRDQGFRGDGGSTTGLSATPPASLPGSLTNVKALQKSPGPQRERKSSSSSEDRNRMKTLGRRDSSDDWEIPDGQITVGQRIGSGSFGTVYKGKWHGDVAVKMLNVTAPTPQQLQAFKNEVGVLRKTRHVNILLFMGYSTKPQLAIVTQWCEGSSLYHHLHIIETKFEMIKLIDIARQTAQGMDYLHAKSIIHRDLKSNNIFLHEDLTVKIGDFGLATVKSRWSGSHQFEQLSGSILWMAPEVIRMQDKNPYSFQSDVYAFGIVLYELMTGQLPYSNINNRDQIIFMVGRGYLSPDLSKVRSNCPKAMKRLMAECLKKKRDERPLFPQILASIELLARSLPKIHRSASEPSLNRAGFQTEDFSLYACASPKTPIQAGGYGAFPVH
Sequence of UniProt Q13825 (Q13825 whole entry, looked up): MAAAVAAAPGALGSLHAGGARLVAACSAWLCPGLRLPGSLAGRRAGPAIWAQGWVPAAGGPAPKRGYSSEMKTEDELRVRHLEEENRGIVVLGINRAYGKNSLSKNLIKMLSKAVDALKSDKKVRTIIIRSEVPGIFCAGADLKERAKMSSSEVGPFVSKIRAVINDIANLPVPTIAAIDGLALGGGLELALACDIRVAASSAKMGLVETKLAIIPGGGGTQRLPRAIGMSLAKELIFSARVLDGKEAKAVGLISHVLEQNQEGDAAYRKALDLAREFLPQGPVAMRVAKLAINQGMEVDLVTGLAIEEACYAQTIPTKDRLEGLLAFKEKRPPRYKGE
Sequence of UniProt P78363 (P78363 whole entry, looked up): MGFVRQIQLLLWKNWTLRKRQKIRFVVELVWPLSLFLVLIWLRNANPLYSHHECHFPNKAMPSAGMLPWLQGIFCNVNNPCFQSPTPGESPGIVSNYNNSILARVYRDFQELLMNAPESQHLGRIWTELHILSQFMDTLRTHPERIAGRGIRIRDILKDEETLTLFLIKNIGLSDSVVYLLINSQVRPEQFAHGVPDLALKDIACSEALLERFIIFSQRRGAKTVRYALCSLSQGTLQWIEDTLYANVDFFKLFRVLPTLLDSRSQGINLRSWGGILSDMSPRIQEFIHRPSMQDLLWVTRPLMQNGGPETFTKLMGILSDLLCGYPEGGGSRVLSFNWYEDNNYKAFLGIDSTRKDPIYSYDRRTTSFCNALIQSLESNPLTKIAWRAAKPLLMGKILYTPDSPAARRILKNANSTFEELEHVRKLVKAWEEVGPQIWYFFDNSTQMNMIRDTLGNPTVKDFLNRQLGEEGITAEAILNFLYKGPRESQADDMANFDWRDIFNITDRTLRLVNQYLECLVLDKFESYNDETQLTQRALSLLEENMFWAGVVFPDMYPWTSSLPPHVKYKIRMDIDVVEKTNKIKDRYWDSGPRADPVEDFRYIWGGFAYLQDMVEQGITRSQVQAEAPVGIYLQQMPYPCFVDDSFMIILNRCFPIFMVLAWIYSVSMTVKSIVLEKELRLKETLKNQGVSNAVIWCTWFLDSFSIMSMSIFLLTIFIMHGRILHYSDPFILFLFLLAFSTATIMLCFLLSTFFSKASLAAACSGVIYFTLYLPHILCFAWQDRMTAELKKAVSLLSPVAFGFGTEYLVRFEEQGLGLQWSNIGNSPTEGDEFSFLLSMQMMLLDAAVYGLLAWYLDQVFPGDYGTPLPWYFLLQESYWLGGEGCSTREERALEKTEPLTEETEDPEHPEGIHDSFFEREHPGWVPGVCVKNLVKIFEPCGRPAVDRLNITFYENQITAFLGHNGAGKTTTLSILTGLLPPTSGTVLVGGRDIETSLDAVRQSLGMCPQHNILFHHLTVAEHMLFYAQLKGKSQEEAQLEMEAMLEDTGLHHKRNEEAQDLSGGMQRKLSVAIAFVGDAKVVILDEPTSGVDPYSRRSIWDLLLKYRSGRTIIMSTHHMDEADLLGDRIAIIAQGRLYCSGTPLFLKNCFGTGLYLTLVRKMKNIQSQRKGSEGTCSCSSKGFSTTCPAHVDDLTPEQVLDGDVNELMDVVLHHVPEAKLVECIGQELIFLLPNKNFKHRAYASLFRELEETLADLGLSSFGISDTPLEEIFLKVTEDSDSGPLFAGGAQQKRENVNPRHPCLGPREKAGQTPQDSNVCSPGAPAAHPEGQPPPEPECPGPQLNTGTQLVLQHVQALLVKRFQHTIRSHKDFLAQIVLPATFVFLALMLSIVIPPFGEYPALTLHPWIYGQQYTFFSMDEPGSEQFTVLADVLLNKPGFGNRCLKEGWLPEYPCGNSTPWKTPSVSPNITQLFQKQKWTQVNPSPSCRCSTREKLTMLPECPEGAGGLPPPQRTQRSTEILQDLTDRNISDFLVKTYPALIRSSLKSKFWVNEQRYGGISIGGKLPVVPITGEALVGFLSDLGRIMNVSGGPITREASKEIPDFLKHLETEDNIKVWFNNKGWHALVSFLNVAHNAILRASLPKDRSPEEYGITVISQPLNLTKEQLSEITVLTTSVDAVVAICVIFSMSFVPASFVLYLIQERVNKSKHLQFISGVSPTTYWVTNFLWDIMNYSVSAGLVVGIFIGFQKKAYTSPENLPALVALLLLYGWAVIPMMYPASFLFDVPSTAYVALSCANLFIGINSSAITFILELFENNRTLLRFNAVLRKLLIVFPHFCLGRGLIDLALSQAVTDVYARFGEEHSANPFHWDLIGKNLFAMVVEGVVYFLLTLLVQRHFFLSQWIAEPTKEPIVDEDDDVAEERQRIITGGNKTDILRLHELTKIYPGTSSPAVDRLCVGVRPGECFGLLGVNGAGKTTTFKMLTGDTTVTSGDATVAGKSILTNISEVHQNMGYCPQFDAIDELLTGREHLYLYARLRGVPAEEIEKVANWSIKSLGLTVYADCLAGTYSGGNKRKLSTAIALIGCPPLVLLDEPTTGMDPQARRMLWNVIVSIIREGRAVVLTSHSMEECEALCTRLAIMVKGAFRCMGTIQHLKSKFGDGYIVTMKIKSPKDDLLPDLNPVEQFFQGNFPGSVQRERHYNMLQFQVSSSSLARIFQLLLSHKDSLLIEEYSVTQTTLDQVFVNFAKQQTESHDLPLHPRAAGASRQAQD
Sequence of UniProt Q9HCU9 (Q9HCU9 whole entry, looked up): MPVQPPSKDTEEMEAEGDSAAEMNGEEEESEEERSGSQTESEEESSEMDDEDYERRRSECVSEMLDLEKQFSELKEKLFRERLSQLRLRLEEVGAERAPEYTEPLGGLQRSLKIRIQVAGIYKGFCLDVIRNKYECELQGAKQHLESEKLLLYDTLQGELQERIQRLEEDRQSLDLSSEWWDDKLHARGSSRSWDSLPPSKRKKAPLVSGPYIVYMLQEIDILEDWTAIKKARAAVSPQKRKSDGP

log2 fold change, inactive:
BRIP1 (UniProt Q9BX63) 0.054
AUH (UniProt Q13825) -0.103
ARRDC1 (UniProt Q8N5I2) 0.056
ARHGAP25 isoform 4 (UniProt P42331) 0.105
BRD8 isoform 2 (UniProt Q9H0E9) -0.019
BRMS1 (UniProt Q9HCU9) -0.097
ATXN3 isoform 1 (UniProt P54252) -0.01
ABCA3 (UniProt Q99758) 0.021
ATXN7L3 isoform 2 (UniProt Q14CW9) -0.087
ABCA4 (UniProt P78363) 0.013
ABHD11 (UniProt Q8NFV4) 0.058
AGAP3 isoform 4 (UniProt Q96P47) -0.063
ALG14 (UniProt Q96F25) 0.028
AZI2 (UniProt Q9H6S1) -0.014
BRAF (UniProt P15056) -0.002
ALDH2 isoform 2 (UniProt P05091) -0.055
AARSD1 (UniProt Q9BTE6) 0.144

What follows are targets tested with O=C(O)c1ccc2c(c1)nc(Nc1cccc(Cl)c1)c1ccncc12 [silmitasertib] in the same assay as above.
Method in brief: as §1

log2 fold change, inactive:
ADPRH (UniProt P54922) 0.086
AUH (UniProt Q13825) -0.061
ARRDC1 (UniProt Q8N5I2) 0.075
ARHGAP25 isoform 4 (UniProt P42331) 0.213
BSCL2 isoform 4 (UniProt Q96G97) 0.172
ADD2 isoform 9 (UniProt P35612) -0.225
BRMS1 (UniProt Q9HCU9) -0.042
ATXN3 isoform 1 (UniProt P54252) 0.093
ATXN7L3 isoform 2 (UniProt Q14CW9) -0.373
ABCA4 (UniProt P78363) -0.082
ABHD11 (UniProt Q8NFV4) -0.021
AASDH (UniProt Q4L235) 0.036
AGAP3 isoform 4 (UniProt Q96P47) -0.019
BRAF, A0A2R8Y8E0 -0.064
ALG14 (UniProt Q96F25) 0.076
ARFIP1 isoform 2 (UniProt P53367) -0.08
BAP18 isoform 3 (UniProt Q8IXM2) -0.119
ARL4A (UniProt P40617) 0.068
ACSL6 isoform 1 (UniProt Q9UKU0) -0.077
BRAF (UniProt P15056) 0.024
AARSD1 (UniProt Q9BTE6) 0.137
